# A selection: hits, their analogues and other compounds. The true share with any hit is near 17%.
# DT40 TDP1 no CPT: qHTS for Inhibitors of human tyrosyl-DNA phosphodiesterase 1 (TDP1): qHTS in cells in absence of CPT | DT40 Tdp1-/- hTDP1 cells, no CPT, ATP luminescence, 48 h | Potency, µM (titrated, usually from 46.2 µM), actives largely listed as inhibitors | 15% of 420,000 active; note: nearly all actives have a fitted effect of over 55% in size
#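 Luminescent ATP content (CellTiter-Glo) served as the growth readout. Knockout chicken DT40 cells expressing human TDP1 were exposed to compounds without camptothecin for a minimum 48 hr at 37 °C.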
# TDP1 block: blocks human tyrosyl-DNA phosphodiesterase 1 | Q9NUW8 | recombinant TDP1, AlphaScreen DNA substrate cleavage | Potency, µM (highest dose often 130 µM), actives largely listed as inhibitors | 0.28% of 350,000 active; note: nearly all actives have a fitted effect of over 40% in size
#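 Recombinant E. coli-expressed Tdp1 (1 nM) preincubated with compound 15 min at RT, then 5'-biotin/3'-phosphotyrosine-FITC DNA substrate (15 nM) added for 5 min. AlphaScreen beads (10 ug/ml) added, 10 min RT; tyrosine-FITC cleavage read as signal loss.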
# ClpP mod: qHTS Assay for Activators of ClpP; 1.9% of 340,000 active; purified B. subtilis ClpP, FRET peptide cleavage, 20 min; Potency, µM (highest dose often 57.5 µM); active = well fitted falling curve with a large enough effect; inconclusive = small, poorly fitted or top-dose-only effect; inactive = no such curve, though single readings can be large or run the other way; note: the source files actives as falling curves though it sought activators and does not explain the sign; nearly all actives have a fitted effect of over 65% in size
#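 FRET quenching reversal measured ClpP activation: 10 microg/mL B. subtilis ClpP at pH 8 with the FRET-FV decapeptide, read at 430 nm after 320 nm excitation. The 20-min minus 0-min signal was scaled between DMSO/no-enzyme wells and ADEP (5.8 microM final).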
# DT40 TDP1 CPT: growth inhibition of DT40 Tdp1-/-;hTDP1 cells with camptothecin (screen for TDP1 inhibitors) | chicken DT40 Tdp1-/-;hTDP1 cells + 20 nM CPT, ATP luminescence, 48 h | Potency, µM (titrated, usually from 46.2 µM), most hits filed as inhibitors | AID 686979 | 12% of 420,000 active; note: nearly all actives have a fitted effect of over 55% in size
#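 Chicken DT40 Tdp1-/- cells complemented with human TDP1, 400 cells/well, exposed to compounds plus 20 nM camptothecin for at least 48 h at 37 C; viability read as ATP content by CellTiter-Glo luminescence.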
# A number is an active result; - = inactive; ? = inconclusive; . = no result given; [ ] = another dose, or the depositor's remark. Unless noted, calls come from the whole dose curve; as a rule, active = well fitted curve in the direction sought with a large enough effect; inconclusive = small, poorly fitted or top-dose-only effect, or another doubt; inactive = no such curve, though single readings can be large; an effect the other way counts as inactive or inconclusive.
SMILES,DT40 TDP1 no CPT,TDP1 block,ClpP mod,DT40 TDP1 CPT
COc1cc(NC(=O)COc2cc(C)cc3oc(=O)c(C)c(C)c23)cc(OC)c1OC,-,-,-,-
CCN(CCCNC(=O)c1cn(CC)c2ccc(S(=O)(=O)N(C)C)cc2c1=O)c1cccc(C)c1,?,-,-,?
CC(CC(=O)N(CCC1=CCCCC1)c1c(N)n(Cc2ccccc2)c(=O)[nH]c1=O)c1ccccc1 (stereo not given),16µM,.,-,26µM
CC1CCCN(C(=O)Cn2nnc(-c3ccc(F)cc3)n2)C1 (stereo not given),-,-,.,-
COc1ccccc1NC(=S)N1CCN(c2cccc(C)c2C)CC1,2.31µM,-,-,5.17µM
O=C(CC(O)(CC(=O)OCc1ccccc1)C(=O)OCc1ccccc1)OCc1ccccc1,?,.,.,-
CN(C)S(=O)(=O)c1cccc(NC(=O)COC(=O)CNC(=O)c2cccc([N+](=O)[O-])c2)c1,-,-,-,-
CC(/C=C/c1ccccc1)=N\NC(=O)c1ccncc1,-,-,-,-
Cc1c(C(=O)N2CCN(C(C)C)CC2)sc2ncnc(NCc3ccco3)c12,-,.,.,-[9.04 µM]
CN(CC(=O)Nc1ccccc1Br)C(=O)c1cccc(S(=O)(=O)N2CCc3ccccc32)c1,?,.,-,?
COc1ccc(-c2noc(CSc3nnc(Cc4ccccc4)n3-c3cccc(C)c3)n2)cc1,?,-,-,?
CCCN1Cc2cccc(C(=O)Nc3ccccc3C(=O)OC)c2C1=O,16µM,-,-,23µM
O=C(CN1CCN(S(=O)(=O)c2ccc(F)c(Cl)c2)CC1)N1CCc2ccccc2C1,16µM,.,-,?
CCOc1ccc(NC(=O)c2oc3ccccc3c2NC(=O)Cc2ccc(F)cc2)cc1,?,-,-,-
O=S(=O)(C/C(=C/CO)S(=O)(=O)c1ccccc1)c1ccccc1,2.3µM,-,-,0.82µM
O=[N+]([O-])c1ccc2c(c1)ncn2CCc1ccccc1,-,.,-,-
Cn1c(SCc2ccc(F)cc2)nc2ccc(C(=O)NCc3ccc(F)cc3)cc21,16.4µM,-,-,16.4µM
Cc1cc(OCC(=O)Nc2cc(-c3nn4c(C)nnc4s3)ccc2C)ccc1Cl,?,-,-,4.1µM
COc1cc(C(C)=O)ccc1OCC(=O)Nc1cc(S(=O)(=O)N2CCOCC2)ccc1N1CCCC1,?,.,-,?
Cc1ccc(CN(C)C(=O)c2cccc(S(=O)(=O)N3CCc4ccccc43)c2)cc1,21µM,-,.,?
CCc1c(C)sc(NC(=O)C2CC(c3c(F)cccc3Cl)=NO2)c1C#N (stereo not given),?,-,-,16.4µM
Cc1ccc(C2C(C#N)=C(N)Oc3cc4c(cc32)OCO4)cc1 (stereo not given),?,-,-,26µM
COc1cc(-c2cc(OC)c3c(C)oc(C)c3c(=O)c2)ccc1OC(=O)c1ccccc1Cl,4.61µM,-,-,5.8µM
CC1CCCCC1NC(=O)CN1CCN(S(=O)(=O)c2ccc(Br)s2)CC1 (stereo not given),-,-,14µM,?
O=C1NCCN1Cc1cccc(Cl)c1,-,-,-,-
SMILES,DT40 TDP1 no CPT,TDP1 block,ClpP mod,DT40 TDP1 CPT
O=C(Nc1ccc2c(c1)OCO2)C1CC(=O)N(c2ccc3c(c2)OCCO3)C1 (stereo not given),-,-,.,-
CCc1c(C(=O)NC2CCCc3ccccc32)[nH]c(C)c1C(C)=O (stereo not given),14.6µM,-,-,?
Cc1ccc(SCCN2CCN(C)CC2)cc1,-,-,.,-
COc1ccc(CNC(=O)c2c(O)nc3c(C)cccn3c2=O)cc1,12µM,-,?,?
CC(C)(C)S(=O)(=O)N1C[C@@H]2CC/C=C\C/C=C\2[C@H]1CCO,8.2µM,.,-,13µM
COc1cccc(CNC(=O)c2ccc(CS(=O)(=O)Cc3ccccc3C)o2)c1,23µM,-,.,29µM
Cc1ccc2c(C)c(C(=O)N(Cc3ccc(F)cc3)C3CCS(=O)(=O)C3)oc2c1 (stereo not given),?,-,-,?
CCOc1ccc(/C=C/c2nc(C#N)c(NCCCOC)o2)cc1,1.5µM,-,-,2.3µM
O=C(C1CCC(CNS(=O)(=O)c2ccc(Br)s2)CC1)N1CCN(c2ccc(F)cc2)CC1 (stereo not given),4.1µM,-,-,?
CC(=O)Nc1ccc(CN(C)CC2CCCN(CCc3cccc(C(F)(F)F)c3)C2)cc1 (stereo not given),?,-,-,13µM
COc1cc(/C=N\N=C2/SC(CC(=O)O)C(=O)N2c2ccc(O)cc2)ccc1O (stereo not given),-,-,-,-
O=C(COC(=O)c1ccc([N+](=O)[O-])o1)NCc1ccccc1,-,-,-,-
CCN1c2ccccc2-c2nc(SCC(=O)NCc3ccccc3)ncc2S1(=O)=O,23.1µM,-,-,18.4µM
CC(C)Cn1c(N)c(C(=O)COC(=O)c2cc(C(F)(F)F)nc3c(C(F)(F)F)cccc23)c(=O)n(C)c1=O,.,-,.,.
O=C(CN1C(=O)NC2(CCCCCC2)C1=O)NCCc1ccc(F)cc1,-,-,-,-
Cc1csc2sc(-c3ccnc(SCC(=O)NCc4ccccc4)n3)c(C)c12,0.73µM,-,.,0.73µM
CCOc1cc(N)c(Cl)cc1C(=O)NCC1CN(Cc2ccc(F)cc2)CCO1 (stereo not given),?,-,-,?
CCOc1ccc(N)c(SSc2cc(OCC)ccc2N)c1,5.2µM,.,-,2.6µM
CC(=C/c1ccccc1)/C=N/n1c(-c2ccncc2)n[nH]c1=S,16.4µM,-,.,?
N#CN1CCC(NC(=O)c2ccc(C(F)(F)F)cc2)CC1,.,-,.,.
COc1cccc(CN2CCN(C(=O)CCc3nnc(C4CCCCC4)o3)CC2=O)c1,-,.,-,-
O=C(c1c[nH]c(C(=O)C(Cl)(Cl)Cl)c1)c1ccccc1F,?,.,-,?
Cc1nc2ccccn2c(=O)c1NC(=O)c1cccc(F)c1,-,-,-,-
Cc1ccc(CSc2nnc(SCC(=O)N/N=C/c3c[nH]c4ccccc34)s2)cc1,?,6.3µM,-,?
Cc1ccc(S(=O)(=O)N2CCC(=O)N([C@H](COC(=O)Nc3ccccc3)Cc3ccccc3)CC2)cc1,18µM,.,-,?
CCC(Sc1nc2ccccc2c2nc(CCn3c(C)nc4ccccc43)nn12)C(=O)Nc1ccc(F)cc1 (stereo not given),2.3µM,-,-,?
CC(C)Cn1c(=O)c2c(nc3n2CC(C)CN3Cc2ccccc2)n(C)c1=O (stereo not given),-,-,-,-
CCOc1cc2[nH]c(=S)n(CCC(=O)NC3CCCCC3)c(=O)c2cc1OCC,-,.,-,?
COc1ccc(N2CCN(C(=S)Nc3ccccc3OC)CC2)cc1,-,.,?,-
O=C(Nc1nc2c(F)cccc2s1)c1ccc(S(=O)(=O)N2CCOCC2)cc1,-,-,-,?

# Screens from PubChem BioAssay.
